According to PubChem BioAssay (EPA / NIEHS):
Several values for one entry are separate records, joined by “and”; a condition that tells them apart may be missing. Equal values may be shown once. Results filed as inconclusive are left out. Activity calls are given as the source filed them. How the source made its calls, unless noted: active means hit-call score of the fitted dose curve at least 0.9, where 1 is the maximum; inactive means score below 0.9.

Assays:
[1] = BSK_3C_Vis: BioMAP Diversity Plus: 3C Assay for Morphology Visualization (AID 2283025); conditions: primary human endothelial cells (HUVEC);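 further: fitted both ways so gain or loss versus DMSO counts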
In short: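 Morphology read by light microscopy serves as a background control for the multiplexed 3C assay in human umbilical vein endothelial cells, taken 24 h after dosing, with DMSO as the negative control and bidirectional curve fitting.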

[2] = read-out: Transforming growth factor beta 1 (TGFb1), TGFB1 (gene 7040); assay: BSK_BE3C_TGFb1: BioMAP Diversity Plus: BE3C Assay for Transforming growth factor beta 1 (TGFb1) Biomarker Activity (AID 2283036;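 further: TGF-b1 protein level measured by ELISA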); conditions: primary human bronchial epithelial cells; actives raise or lower the signal
In short: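 Bronchial epithelial primary cells are treated with test chemical, then TGF-b1 is quantified by ELISA after 24 hours. Values derive from bidirectional fitting against DMSO, with cytotoxicity checked by SRB staining in parallel cultures.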

[3] = read-out: Transforming growth factor beta 1 (TGFb1), TGFB1 (gene 7040); assay: BSK_KF3CT_TGFb1: BioMAP Diversity Plus: KF3CT Assay for Transforming growth factor beta 1 (TGFb1) Biomarker Activity (AID 2283072); conditions: primary human keratinocytes with fibroblasts; actives raise or lower the signal
In short: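 KF3CT co-culture (keratinocytes + fibroblasts), 24 h exposure → TGF-b1 ELISA → bidirectional fit, DMSO = baseline. Parallel SRB total-protein staining (0.1% SRB, 10% TCA fixation, 560 nm) for cytotoxicity.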

[4] = BSK_SAg_Proliferation: Cell Proliferation Assessment in the BioMAP Diversity Plus: SAg Assay (AID 2283095); conditions: primary human HUVEC with PBMC;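 further: relative cell number as total protein by SRB absorbance in sub-confluent culture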
In short: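 Absorbance of sulforhodamine B at 560 nm reports total protein in a human vascular endothelial/PBMC co-culture after 96 h chemical exposure. Gain or loss of signal is fitted in both directions against DMSO.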

[5] = BSK_SAg_SRB: Viability Assessment in the BioMAP Diversity Plus: SAg Assay (AID 2283096); conditions: primary human HUVEC with PBMC;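 further: cells read one day after compound addition; hits may be either gain or loss of signal compared with DMSO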
In short: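 This overt-cytotoxicity endpoint quantifies protein in human endothelial/PBMC co-cultures at 24 h using SRB absorbance (560 nm) after trichloroacetic acid fixation. Values reflect signal change from the DMSO negative control, fitted bidirectionally.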

[6] = BSK_BT_PBMCCytotoxicity: PBMC Cytotoxicity Assessment in the BioMAP Diversity Plus: BT Assay (AID 2284225); conditions: primary human B cells with PBMC;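 further: PBMC viability measured by Alamar Blue dye reduction fluorescence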
In short: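 Viability by Alamar Blue reduction (6 h, ex/em 546/580 nm) after 90 h culture of SEB/TSST-1-activated PBMC (20 ng/mL each) given compound 1 h before activation. DMSO served as baseline for curve fitting.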

[7] = read-out: Secreted IgG (sIgG), gene 3500; assay: BSK_BT_sIgG: BioMAP Diversity Plus: BT Assay for Secreted IgG (sIgG) Biomarker Activity (AID 2284226); conditions: primary human B cells with PBMC
In short: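 Cells (B cells with peripheral blood mononuclear cells) are dosed, cultured 24 h, then supernatant IgG is measured by ELISA. DMSO serves as negative control; curves are fitted for signal increase.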

[8] = read-out: Interleukin 6 (IL6), IL6 (gene 3569); assay: BSK_BT_xIL6: BioMAP Diversity Plus: BT Assay for Interleukin 6 (IL6) Biomarker Activity (AID 2284228); conditions: primary human B cells with PBMC
In short: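 Human B cell/PBMC co-culture; secreted IL-6 quantified by Luminex xMAP 24 h after chemical dosing, fitted relative to DMSO. Parallel PBMC viability by Alamar Blue after 1 h pretreatment, 20 ng/mL SEB and TSST-1, 90 h incubation.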

[9] = read-out: Interleukin 17A (IL17A), IL17A (gene 3605); assay: BSK_BT_xIL17A: BioMAP Diversity Plus: BT Assay for Interleukin 17A (IL17A) Biomarker Activity (AID 2284229); conditions: primary human B cells with PBMC
In short: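 Co-culture of human B cells and PBMC, dosed for 24 h in 96-well format. Secreted IL-17A measured with Luminex xMAP; gain-direction fitting against DMSO as baseline.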

[10] = read-out: Tumor necrosis factor (Homo sapiens) (UniProt P01375); assay: BSK_BT_xTNFa: BioMAP Diversity Plus: BT Assay for Tumor necrosis factor alpha (TNF-alpha) Biomarker Activity (AID 2284230); conditions: primary human B cells with PBMC
In short: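 Endpoint derived in the positive direction versus DMSO vehicle. Cells: B cells together with PBMC, exposed 24 h before TNF-alpha in the medium was read on the Luminex xMAP platform.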

[11] = read-out: Collagen I, COL1A1 (gene 1277); assay: BSK_MyoF_CollagenI: BioMAP Diversity Plus: MyoF Assay for Collagen I Biomarker Activity (AID 2284238); conditions: primary human lung fibroblasts
In short: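 Primary human lung fibroblasts (MyoF system) treated 24 h; Collagen I quantified by ELISA and fitted in positive direction against DMSO. Parallel SRB total-protein staining assessed overt cytotoxicity.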

[12] = read-out: Collagen III, COL3A1 (gene 1281); assay: BSK_MyoF_CollagenIII: BioMAP Diversity Plus: MyoF Assay for Collagen III Biomarker Activity (AID 2284239); conditions: primary human lung fibroblasts
In short: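 Primary human lung fibroblasts (BioMAP MyoF system) exposed 24 h. Collagen III measured by ELISA; positive-direction fit relative to DMSO.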

[13] = read-out: Interleukin 17F (IL17F), IL17F (gene 112744); assay: BSK_BT_xIL17F: BioMAP Diversity Plus: BT Assay for Interleukin 17F (IL17F) Biomarker Activity (AID 2284243); conditions: primary human B cells with PBMC
In short: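 Human PBMC co-cultured with B cells, compound exposure 24 h; secreted IL-17F quantified by Luminex xMAP, referenced to DMSO control. PBMC viability measured in parallel by Alamar Blue reduction.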

[14] = read-out: Actin alpha 1 (ACTA1), ACTA1 (gene 58); assay: BSK_MyoF_ACTA1: BioMAP Diversity Plus: MyoF Assay for Actin alpha 1 (ACTA1) Biomarker Activity (AID 2284244); conditions: primary human lung fibroblasts
In short: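 Cells were exposed to chemical for 24 h before a-SMA levels were quantified by ELISA in human lung fibroblasts. Increases were fitted against DMSO as negative control; parallel SRB staining (0.1% after 10% TCA fixation, 560 nm) assessed cytotoxicity.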

[15] = read-out: Interleukin 2 (IL2), IL2 (gene 3558); assay: BSK_BT_xIL2: BioMAP Diversity Plus: BT Assay for Interleukin 2 (IL2) Biomarker Activity (AID 2284245); conditions: primary human B cells with PBMC
In short: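 The BT system combines human B cells with peripheral blood mononuclear cells. Twenty-four hours after chemical dosing, secreted IL-2 was measured with xMAP bead technology, and responses were analyzed as increases over DMSO controls.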

[16] = read-out: Basic fibroblast growth factor (bFGF), FGF2 (gene 2247); assay: BSK_MyoF_bFGF: BioMAP Diversity Plus: MyoF Assay for Basic fibroblast growth factor (bFGF) Biomarker Activity (AID 2284246); conditions: primary human lung fibroblasts
In short: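 Chemicals are added to human lung fibroblast cultures and incubated 24 h. bFGF is then measured by ELISA, while parallel cultures receive SRB staining for total protein as a cytotoxicity check. Data are fitted upward against DMSO.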

[17] = read-out: Collagen IV, COL4A1 (gene 1282); assay: BSK_MyoF_CollagenIV: BioMAP Diversity Plus: MyoF Assay for Collagen IV Biomarker Activity (AID 2284247); conditions: primary human lung fibroblasts
In short: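 Human lung fibroblast system, 24 h chemical exposure. Endpoint: Collagen IV by ELISA, upward fit vs DMSO.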

[18] = read-out: Interleukin-8 (IL8), CXCL8 (gene 3576); assay: BSK_MyoF_IL8: BioMAP Diversity Plus: MyoF Assay for Interleukin-8 (IL8) Biomarker Activity (AID 2284261); conditions: primary human lung fibroblasts
In short: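 Human lung fibroblast (MyoF system) cultures dosed for 24 h, then IL-8 measured by ELISA. Response taken relative to DMSO; parallel SRB total-protein staining for cytotoxicity.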

[19] = read-out: Decorin, DCN (gene 1634); assay: BSK_MyoF_Decorin: BioMAP Diversity Plus: MyoF Assay for Decorin Biomarker Activity (AID 2284265); conditions: primary human lung fibroblasts
In short: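 Human lung fibroblast cultures were dosed for 24 h, and decorin was then measured by ELISA. Parallel cultures were stained with sulforhodamine B for total protein as a cytotoxicity check. Gain of signal was fitted relative to DMSO.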

[20] = biological target: Steroid hormone receptor ERR1 (Homo sapiens) (UniProt P11474); assay: ATG_ERRa_TRANS: Attagene TRANS-FACTORIAL HepG2 Assay for human Estrogen-Related Receptor alpha (ERRa) (AID 2282971; active means hit-call score of the fitted dose curve at least 0.9, where 1 is the maximum); conditions: HepG2 Attagene TRANS reporter, ERRa transactivation
Steroid hormone receptor ERR1 (Homo sapiens), sequence (P11474 whole entry, looked up, the tested form may be a part): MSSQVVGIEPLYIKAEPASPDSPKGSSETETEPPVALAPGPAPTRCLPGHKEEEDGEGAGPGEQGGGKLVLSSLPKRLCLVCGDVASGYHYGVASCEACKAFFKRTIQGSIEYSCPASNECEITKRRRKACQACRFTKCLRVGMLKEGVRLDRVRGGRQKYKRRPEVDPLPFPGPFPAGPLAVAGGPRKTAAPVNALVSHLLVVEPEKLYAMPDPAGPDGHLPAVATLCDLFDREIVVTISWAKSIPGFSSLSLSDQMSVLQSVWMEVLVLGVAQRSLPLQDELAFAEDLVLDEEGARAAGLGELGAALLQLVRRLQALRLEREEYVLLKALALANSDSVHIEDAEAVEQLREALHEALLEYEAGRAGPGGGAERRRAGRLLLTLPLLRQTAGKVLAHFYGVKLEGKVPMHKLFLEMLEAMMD
In short: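 HepG2 cells transiently transfected with GAL4-UAS reporter units and chimeric NR-Gal4 constructs; after 24 hour compound incubation, reporter mRNA quantified by RT-PCR, fluorescent labelling and capillary electrophoresis, gain of signal versus DMSO.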

Measured: AC50

Tumor necrosis factor (Homo sapiens), sequence (P01375 whole entry, looked up): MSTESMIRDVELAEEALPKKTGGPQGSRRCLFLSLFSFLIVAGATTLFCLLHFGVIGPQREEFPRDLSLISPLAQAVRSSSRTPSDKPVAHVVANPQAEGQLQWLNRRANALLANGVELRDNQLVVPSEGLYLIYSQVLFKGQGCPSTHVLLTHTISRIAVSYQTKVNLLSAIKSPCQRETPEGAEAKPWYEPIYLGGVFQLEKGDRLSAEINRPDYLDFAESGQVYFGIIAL

CCCOC(=O)c1ccccc1C(=O)OCCC
active: [7] 20 µM
not listed: [20]
inactive: all other assays above

O=C(CCl)c1ccccc1
inactive: [2]
active: [1] 4.12 µM | [3] 25.7 µM | [4] 1.06 µM | [5] 14 µM

O=[N+]([O-])c1ccc(Cl)cc1
inactive: [1] | [2] | [3] | [4] | [5]

CC(C)(c1cc(Cl)c(O)c(Cl)c1)c1cc(Cl)c(O)c(Cl)c1
active: [1] 39.6 µM | [3] 5.27 µM | [4] 25.9 µM | [11] 5.31 µM | [12] 9.8 µM | [14] 6.18 µM | [16] 30.9 µM | [18] 34 µM
not listed: [5] | [20]
inactive: all other assays above

CC1OC(C)OC(C)O1 (centres undefined)
inactive: [20]

COc1ccc(CO)cc1
inactive: [4] | [5]

C=COCCCl
inactive: [20]

CCCCCCC1CCOC1=O (centres undefined)
inactive: [20]

C=CCN(CC=C)C(=O)C(Cl)Cl
not listed: [20]
inactive: all other assays above

CCNCC
inactive: [20]

Oc1ccc(C2(c3ccc(O)cc3)c3ccccc3-c3ccccc32)cc1
inactive: [20]
active: [4] 9.89 µM and 9.81 µM | [5] 15.9 µM and 15.6 µM

CC(C)CCCCCCCOC(=O)c1ccccc1C(=O)OCCCCCCCC(C)C
not listed: [20]
inactive: all other assays above
